HCV inh: HCV inhibition | Huh7.5.1 HCVcc-Cre infection, luciferase reporter, 44 h | Potency, µM (titrated, usually from 41.8 µM), most hits filed as inhibitors | 340,000 compounds, 3.4% hits | AID 651820; active = well fitted inhibition curve with a large enough effect; inconclusive = small, poorly fitted or top-dose-only effect, or another doubt; inactive = no such curve, though single readings can be large or run the other way
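A cell-based infection assay in which seeded cells (1,000 per well) receive test compound after 4 h, are inoculated with HCVcc-Cre at approximately 0.5 moi, and are incubated 44 h before luminescence detection.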
Vaccinia mCherry: vaccinia inhibition (mCherry reporter). Vaccinia virus mCherry reporter infection, fluorescence. Potency, µM (series often up to 36.5 µM), usual class: inhibitors. 310,000 compounds, 0.63% hits; calls by dose curve; tested in A549 cells; note: nearly all actives have a fitted effect of over 35% in size
Lassa entry inh: Lassa virus entry inhibition | Lassa virus pseudotype entry inhibition, cell reporter | Potency, µM (doses to about 37.9 µM), actives largely listed as inhibitors | 300,000 compounds, 1.2% hits | AID 540256; calls by dose curve; tested in HEK293 cells; note: nearly all actives have a fitted effect of over 50% in size
MARV entry inh: Marburg virus entry inhibition. Potency, µM (series often up to 37.8 µM), actives largely listed as inhibitors. Marburg virus pseudotyped entry inhibition, cell reporter. 300,000 compounds, 1.8% hits; calls by dose curve; tested in HEK293 cells
HCMV antiviral: blocks human cytomegalovirus replication. HFF cells, HCMV-luciferase reporter, 72 h; hits give low values. activity change, negative = inhibition, % at 57.5 µM. 410,000 compounds, 4.5% hits; in the data active = activity change below about -60%; inconclusive = no clear call, values can overlap the other calls; inactive = above about -39%
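Two compound doses tested in HFFs infected with HCMV-luciferase, MOI 1 PFU/cell, 72 h at 37C. Lysate luminescence read with OneGlo; data normalized against buffer-only and 10uM Salinomycin inhibitor controls.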
Vaccinia Venus: inhibitors of vaccinia virus (Venus reporter). Potency, µM (doses to about 36.5 µM), most hits filed as inhibitors. AID 720580. 330,000 compounds, 0.46% hits. Vaccinia virus Venus reporter expression, fluorescence; calls by dose curve; tested in A549 cells; note: nearly all actives have a fitted effect of over 30% in size
Large screens that a line does not name were inactive; ! = not active in a repeat. Shown are actives, neighbours in structure and some others; about 7.8% of the full set was active somewhere.

NC(=NCc1ccccc1)NC(=O)c1nc(Cl)c(N)nc1N	MARV entry inh 10µM!
O=C(COC(=O)C1=COCCO1)NCc1ccc(Cl)cc1Cl	HCMV antiviral -60.6 (no result: HCV inh, Lassa entry inh, MARV entry inh)
O=c1[nH]c(CSc2ccccn2)nc2c1oc1ccccc12	Lassa entry inh 5.6µM, MARV entry inh inconclusive
CCc1ccc2c(c1)NC(=O)C2(C)Cc1ccccc1Cl (stereo not given)	none (no result: HCV inh, Lassa entry inh, MARV entry inh)
COc1ccc2cc3cc(C(=O)NCCc4ccccc4)sc3nc2c1Cl	HCMV antiviral inconclusive (no result: HCV inh, MARV entry inh)
COc1ccccc1NS(=O)(=O)c1cc(NC(=O)c2cc(=O)[nH]c3ccccc23)ccc1N1CCOCC1	HCV inh 25.1µM (no result: Vaccinia mCherry, Lassa entry inh, MARV entry inh, Vaccinia Venus)
Cc1ccc(N(C(=O)CNC(=O)c2ccco2)C(C(=O)NC2CCCC2)c2ccncc2)cc1F (stereo not given)	none
COc1ccc(C(=O)Nc2ccc(NC(=O)c3cccs3)cc2)cc1[N+](=O)[O-]	none
Cc1ccc(C(=O)N2CCN(c3ccc(NC(=O)c4ccc5c(c4)OCCO5)cc3)CC2)cc1	HCV inh 2.82µM, Lassa entry inh inconclusive, MARV entry inh inconclusive
COc1ccc(C2=Nn3c(nnc3-c3ccccc3Cl)SC2)cc1OC1CCOC1 (stereo not given)	none (no result: HCV inh, Vaccinia mCherry, Lassa entry inh, MARV entry inh, Vaccinia Venus)
Cc1cc(O)c(C(C)C)cc1C1(c2cc(C(C)C)c(O)cc2C)OC(=O)c2ccccc21	HCV inh 5.6µM, Vaccinia mCherry inconclusive, Lassa entry inh inconclusive, MARV entry inh inconclusive, HCMV antiviral -103, Vaccinia Venus inconclusive
CC(C)(C=O)C1=CC(=O)c2ccccc2C1=O	HCV inh 7.1µM, Lassa entry inh inconclusive, MARV entry inh inconclusive
Cc1ccc2c(CC(=O)Nc3nnc(C(C)C)s3)coc2c1C	Vaccinia mCherry inconclusive, Vaccinia Venus inconclusive (no result: HCV inh)
CCC(CC)COC(=O)C1=C(C)NC(=O)NC1c1ccc2c(c1)OCO2 (stereo not given)	HCV inh 10µM, Lassa entry inh inconclusive, MARV entry inh inconclusive
CN(C)c1ccc(/C=c2\sc3n(c2=O)CCCN=3)cc1	HCV inh inconclusive, Lassa entry inh 2µM, MARV entry inh inconclusive
O=C(/C=C/c1ccccc1Cl)c1ccccc(=O)c1O	HCV inh inconclusive, Vaccinia mCherry 10µM, Lassa entry inh inconclusive, MARV entry inh inconclusive, HCMV antiviral inconclusive, Vaccinia Venus inconclusive
Cc1ccc(S(=O)(=O)N2CCOCC2)cc1C(=O)Nc1ccc(-c2cn3ccsc3n2)cc1	HCV inh 10µM, Vaccinia mCherry inconclusive, Lassa entry inh inconclusive, MARV entry inh inconclusive
CCc1nc(N2CCCCC2C)c2oc3ccccc3c2n1 (stereo not given)	HCV inh inconclusive, Lassa entry inh inconclusive, MARV entry inh 18µM (no result: Vaccinia mCherry, Vaccinia Venus)
Cc1oc2cc3oc(=O)c(CCC(=O)NCCc4ccccc4F)c(C)c3cc2c1C	none (no result: HCV inh)
CCCCN(CCCC)C(=O)c1cn(CC)c2cc(N3CCN(C)CC3)c(F)cc2c1=O	MARV entry inh inconclusive, HCMV antiviral -65.8
N#Cc1ccc(OCC(O)CN2CCC(C(O)(c3ccccc3)c3ccccc3)CC2)cc1 (stereo not given)	HCV inh 10µM, Lassa entry inh inconclusive, MARV entry inh 13µM
Cc1ccc(Cl)c(NC(=O)CSc2cccc[n+]2[O-])c1Cl	none
Cc1c(C(=O)N(C)Cc2nccs2)sc2ncnc(NCC3CCCO3)c12 (stereo not given)	none (no result: HCV inh, Lassa entry inh, MARV entry inh, HCMV antiviral)
C#CCN1C=CC(=O)[C@@H](OC(=O)Nc2ccc(C)cc2)[C@H]1c1ccccc1Br	Vaccinia Venus inconclusive (no result: Lassa entry inh, MARV entry inh)
COc1ccc2c(c1)c1c(c(=O)n(Cc3ccccc3)c(=O)n1CC(=O)Nc1c(C)cccc1C)n2C	none (no result: HCV inh, MARV entry inh)
CCN(CC)c1ccc(/C=C2/C(=O)ON=C2C)cc1	HCMV antiviral -65 (no result: Vaccinia mCherry, Vaccinia Venus)
COc1cc2ccccc2cc1C(=O)Nc1nccs1	HCV inh 11µM (no result: Lassa entry inh, MARV entry inh)
N#Cc1ncc(Br)cn1	none (no result: HCV inh, Lassa entry inh, MARV entry inh, HCMV antiviral)
COc1cccc(-c2cc3c(Nc4cccnc4)nccc3n2C)c1	none (no result: HCV inh, Vaccinia mCherry, Lassa entry inh, MARV entry inh, Vaccinia Venus)
CCOc1ncnc2c1[nH]c1ccccc12	HCV inh 10µM, Vaccinia mCherry inconclusive, MARV entry inh inconclusive
CC1=C(C(=O)OCc2ccc3c(c2)OCO3)C(c2cccc([N+](=O)[O-])c2)NC(=O)N1 (stereo not given)	HCV inh 11.2µM, Vaccinia mCherry inconclusive, HCMV antiviral -80.7 (no result: Lassa entry inh, MARV entry inh)
COC(=O)c1cc(CNC(=O)c2cccc(F)c2)cc(NC(=O)c2ccccc2OC)c1	none (no result: HCV inh, Lassa entry inh, MARV entry inh, HCMV antiviral)
Cc1cc2nc(C)c(-c3nc4ccccc4[nH]3)nc2cc1C	none (no result: HCV inh, Vaccinia mCherry, Lassa entry inh, MARV entry inh, Vaccinia Venus)
COc1ccc(C2=Nn3c(nnc3-c3ccccn3)SC2)cc1OC	none (no result: Vaccinia mCherry, Vaccinia Venus)
CCOC(=O)Cn1cnc2c(nnn2-c2ccc(OC)cc2)c1=O	none (no result: Vaccinia mCherry, Vaccinia Venus)
C=CCn1c(SCC(=O)NC2CCCC2)nc2c([nH]c3ccccc32)c1=O	HCMV antiviral -90.1
COc1ccc(-c2oc3ncn4nc(COc5ccccc5C)nc4c3c2-c2ccc(OC)cc2)cc1	none (no result: HCV inh, MARV entry inh)
